Screening results: PubChem BioAssay, SRMLSC
MK inhibit = S. pneumoniae MK inhibitors, primary screen, biochemical, PK/LDH-coupled NADH absorbance; mevalonate kinase [Streptococcus pneumoniae D39]; purified MK, PK/LDH-coupled NADH absorbance 340 nm; inhibition, % at 10 µM; hit rate 0.48% among 65,000;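 active = ranked among the strongest by inhibition in the single 10 µM screen, a fixed top-ranked set picked for dose follow-up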
Spn PMK inh = S. pneumoniae PMK inhibitors, primary screen, biochemical, mevalonate pathway, pilot trial included. phosphomevalonate kinase (Streptococcus pneumoniae D39). purified PMK, PK/LDH-coupled NADH absorbance 340 nm. AID 539, 2006. inhibition, % at 10 µM. hit rate 0.49% among 65,000;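 active = top-ranked compounds by inhibition in the single 10 µM screen, taking a fixed number of the strongest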;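 note: 0% = full reaction with DMSO carrier and 100% = background rate without enzyme reaction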
NADH coupling = inhibitors of PK/LDH coupling enzymes, profiling panel, artefact control, biochemical, MLSMR library. coupled PK/LDH NADH assays, four targets. IC50, µM (titrated, usually from 10 µM), for inactives: at the highest dose inhibition. hit rate 0.02% among 65,000;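 active = single-dose screening hits from any of four coupled enzyme assays that gave an IC50 when retested across doses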;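 note: the DPM-DC format reads NADH fluorescence rather than 340 nm absorbance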
DPM-DC inhibit = S. pneumoniae DPM-DC inhibitors, primary screen, biochemical, PK/LDH-coupled NADH fluorescence; hit rate 0.49% among 65,000; AID 556, 2006; calls only at 10 µM; diphosphomevalonate decarboxylase (Streptococcus pneumoniae D39); purified DPM-DC;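 active = the 320 compounds with the highest percent inhibition in the single-dose primary screen, excluding strongly autofluorescent ones, cut at about 32% in these data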;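 note: kinetic rate of NADH fluorescence loss reporting ADP formed by the decarboxylase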
Abs 340nm = compound light absorbance at 340 nm, profiling panel, artefact control, biochemical, MLSMR library, data from PS, PMK, MK assays | 65,000 tested, under 10 active | fold change at 10 µM | AID 708, 2007 | compound absorbance at 340 nm, fold over control;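 active = at 10 µM dose, initial 340 nm absorbance at least 2 fold that of control wells; inactive = change under 2 fold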;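 note: initial absorbance extrapolated from kinetic A340 decline of NADH oxidation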
Fluor 339 460 = intrinsic fluorescence of library compounds, ex339/em460 – biochemical, MLSMR library, data from DPM-DC assay, artefact control, profiling panel | compound autofluorescence, ex339/em460 nm, NADH buffer; hits give high values; 1 = no-compound wells, NADH background | fluorescence fold increase at 10 µM | hit rate 5.5% among 65,000 | AID 709, 2007;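 active = at 10 µM, mean starting fluorescence two-fold or more over control wells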;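 note: signal is the first read of a kinetic run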
An asterisk follows results filed as active. Rows were chosen to be rich in hits. Some 6.8% of all compounds tested hit in one or more screens of this group.

Cc1ccc(Cn2ccc(NC(=O)c3cc(CC(C)C)on3)n2)cc1 was read as MK inhibit 4, Spn PMK inh 0, NADH coupling 7%, DPM-DC inhibit inactive, Abs 340nm 1.1 and Fluor 339 460 1.3.
Screening CN(C1CCCCC1)S(=O)(=O)c1ccc(Cl)c(C(=O)O)c1 returned MK inhibit 0, Spn PMK inh 14, NADH coupling 5%, DPM-DC inhibit inactive, Abs 340nm 1 and Fluor 339 460 1.1.
`N#Cc1c(-c2ccco2)cc(C2CC2)nc1N` gave Spn PMK inh 12, NADH coupling 12%, Abs 340nm 1 and Fluor 339 460 2.3*.
O=C(Cn1c(=O)oc2ccccc21)NC(=O)NCc1ccco1 was read as MK inhibit 4, Spn PMK inh 0, NADH coupling 1%, DPM-DC inhibit inactive, Abs 340nm 1 and Fluor 339 460 1.
For CC1CN(Cc2nc3c(c(=O)n(C)c(=O)n3C)n2Cc2ccc(Cl)cc2)CC(C)O1 (stereo not given) the results were MK inhibit 3, Spn PMK inh 9, NADH coupling 4%, DPM-DC inhibit inactive, Abs 340nm 1 and Fluor 339 460 1.1.
Screening O=C(CCn1ccc2ccccc21)Nc1ccc(N2CCOCC2)cc1 returned MK inhibit 8, Spn PMK inh 6, NADH coupling 5%, DPM-DC inhibit inactive, Abs 340nm 1 and Fluor 339 460 1.1.
For Cc1ccc2cc(CN(CC3CCCO3)C(=O)c3ccco3)c(=O)[nH]c2c1C (stereo not given) the results were MK inhibit 0, Spn PMK inh 7, NADH coupling 2%, DPM-DC inhibit inactive, Abs 340nm 0.99 and Fluor 339 460 1.2.
COc1ccc(NC(=O)c2cc3cc(OC)ccc3oc2=N)cc1 was read as MK inhibit 0, Spn PMK inh 0, NADH coupling 0%, DPM-DC inhibit inactive, Abs 340nm 1 and Fluor 339 460 1.1.
`COc1cc(C(=O)Nc2cnc(NC(=O)C(C)C)cc2C)cc(OC)c1OC` gave MK inhibit 5, Spn PMK inh 15, NADH coupling 7%, DPM-DC inhibit inactive, Abs 340nm 0.99 and Fluor 339 460 1.1.
`CCCCCCC(=O)N1CCN(c2cc3c(cc2F)c(=O)c(C(=O)O)cn3CC)CC1` gave MK inhibit 0, Spn PMK inh 7, NADH coupling 4%, DPM-DC inhibit inactive, Abs 340nm 1 and Fluor 339 460 1.
Screening CC1=NN(c2ccccc2)C(=O)C1 returned MK inhibit 53*, Spn PMK inh 0, NADH coupling 5%, DPM-DC inhibit inactive, Abs 340nm 1 and Fluor 339 460 1.
For COc1ccc(NC(=O)Cn2nnc(-c3ccccc3NC(=O)c3cccs3)n2)cc1 the results were MK inhibit 0, Spn PMK inh 12, NADH coupling 6%, Abs 340nm 1.1 and Fluor 339 460 3.5*.
For Cc1cc(C)cc(N(CC(=O)NCc2cccnc2)S(C)(=O)=O)c1 the results were MK inhibit 4, Spn PMK inh 8, NADH coupling 4%, DPM-DC inhibit inactive, Abs 340nm 1 and Fluor 339 460 1.1.
For COc1ccc(NC(=O)N(C2CCCCC2)C(C)c2ccco2)c(OC)c1 (stereo not given) the results were MK inhibit 3, Spn PMK inh 26*, NADH coupling 10%, DPM-DC inhibit inactive, Abs 340nm 0.99 and Fluor 339 460 1.
COCCOC(=O)C1=C(C)NC2=C(C(=O)CC(C)(C)C2)C1c1cc2c(cc1Br)OCO2 (stereo not given) was read as MK inhibit 4, Spn PMK inh 0, NADH coupling 3%, DPM-DC inhibit inactive, Abs 340nm 1 and Fluor 339 460 1.7.
Screening Cn1c(=O)c2nc(NCc3ccccc3)cnc2n(C)c1=O returned MK inhibit 5, Spn PMK inh 14, NADH coupling 13%, DPM-DC inhibit inactive, Abs 340nm 0.99 and Fluor 339 460 3.9*.
Cc1c(O)c(CN2CCCC2)cc2c3c(c(=O)oc12)CCC3 was read as MK inhibit 9, Spn PMK inh 13, NADH coupling 11%, Abs 340nm 1.1 and Fluor 339 460 3.7*.
CNC(=O)c1cc2ccc(OC)cc2oc1=O was read as MK inhibit 10, Spn PMK inh 4, NADH coupling 7%, Abs 340nm 1.2 and Fluor 339 460 3.6*.
For CC(C)Sc1nc(O)c(Cc2ccccc2)c(=O)[nH]1 the results were MK inhibit 6, Spn PMK inh 0, NADH coupling 4%, DPM-DC inhibit inactive, Abs 340nm 1 and Fluor 339 460 1.1.
O=C(Cc1ccc(Cl)cc1)Nc1ccc2oc(-c3ccncc3)nc2c1 was read as MK inhibit 4, Spn PMK inh 0, NADH coupling 2%, Abs 340nm 1.1 and Fluor 339 460 3.6*.
`C=CCn1c(NC(=O)c2ccccc2Cl)c(C#N)c2nc3ccccc3nc21` gave MK inhibit 6, Spn PMK inh 11, NADH coupling 9%, Abs 340nm 1.1 and Fluor 339 460 3.8*.
COc1cc(CN(C)CCc2ccccn2)cc(OC)c1OC was read as MK inhibit 52*, Spn PMK inh 15, NADH coupling 22%, DPM-DC inhibit inactive, Abs 340nm 1.1 and Fluor 339 460 1.1.
For CCOc1ccc2[nH]c(=O)c(CN(Cc3ccc(F)cc3)C(=O)N3CCCC3)cc2c1 the results were MK inhibit 6, Spn PMK inh 13, NADH coupling 11%, DPM-DC inhibit inactive, Abs 340nm 1 and Fluor 339 460 2.8*.
For COc1ccccc1N1CCN(C(=O)CSc2nnc(NC(=O)c3ccco3)s2)CC1 the results were MK inhibit 0, Spn PMK inh 12, NADH coupling 15%, DPM-DC inhibit active, Abs 340nm 1 and Fluor 339 460 0.73.
Screening CC1(C)CC(=O)N(c2ccccc2)C1(C)O (stereo not given) returned MK inhibit 5, Spn PMK inh 1, NADH coupling 3%, DPM-DC inhibit inactive, Abs 340nm 1 and Fluor 339 460 1.1.
